Holding throughout (assay): DAPPL (digital affinity profiling via proximity ligation, sequencing); 10 mM Tris-HCl pH 7.5, 50 mM NaCl, 1 mM DTT, 4% glycerol, room temperature, 30 min; GST-TFs on glutathione beads, 16-mer random dsDNA library, 0.1% formaldehyde crosslink after washing; high values mean tight binding
The target of one assay is T1, FEV (Homo sapiens, UniProt Q99581 1-238).
T1 sequence: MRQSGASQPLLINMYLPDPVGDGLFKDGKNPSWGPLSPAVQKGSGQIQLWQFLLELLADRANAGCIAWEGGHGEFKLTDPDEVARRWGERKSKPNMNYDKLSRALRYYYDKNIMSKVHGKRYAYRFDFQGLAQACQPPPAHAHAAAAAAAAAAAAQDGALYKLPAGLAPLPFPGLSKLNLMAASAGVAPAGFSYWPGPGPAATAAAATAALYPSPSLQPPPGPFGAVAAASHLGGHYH
The note with it: protein: recombinant; tags: N-terminal GST; dsDNA, one strand shown. The method in brief:
(§1)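 Human transcription factors fused to GST were expressed in yeast, captured on glutathione beads, given DNA barcodes and pooled with a GST-only negative control. Pools were incubated with 200 nmole of a 16-mer random double-stranded DNA library in Tris/NaCl/DTT/glycerol buffer at room temperature for 30 min. They were then washed, crosslinked with 0.1% formaldehyde, proximity-ligated (BsaI/T4 ligase, 1 h, 37 °C), PCR-amplified and sequenced on an Illumina NextSeq500. Binding signal is each 6-mer's read frequency for a factor divided by its frequency for the GST control.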

Another assay has as its target ETV5 (Homo sapiens, UniProt P41161 1-510). Particulars: protein: recombinant; tags: N-terminal GST; dsDNA, one strand shown. The procedure, abridged: as §1
In the next assay the target is HSF1 (Homo sapiens, UniProt Q00613 1-529). The note with it: protein: recombinant; tags: N-terminal GST; chain copies: 3; dsDNA, one strand shown. The method in brief:
as §1

Another assay addresses T2, SPIC (Homo sapiens, UniProt Q8N5J4 1-248).
T2 sequence: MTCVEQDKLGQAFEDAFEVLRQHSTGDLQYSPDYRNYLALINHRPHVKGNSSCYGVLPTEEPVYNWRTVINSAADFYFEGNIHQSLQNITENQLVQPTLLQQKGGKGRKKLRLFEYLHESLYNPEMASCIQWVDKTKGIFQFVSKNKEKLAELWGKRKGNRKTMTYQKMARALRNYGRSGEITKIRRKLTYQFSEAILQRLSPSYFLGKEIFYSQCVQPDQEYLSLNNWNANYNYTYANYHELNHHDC
Particulars: protein: recombinant; tags: N-terminal GST; dsDNA, one strand shown. The procedure, abridged: as §1

Another assay deals with ELF4 (Homo sapiens, UniProt Q99607 1-663). The note with it: protein: recombinant; tags: N-terminal GST; dsDNA, one strand shown. The procedure, abridged:
as §1

For the next assay, the target named is T3, ELK4 (Homo sapiens, UniProt P28324-2 1-405).
T3 sequence: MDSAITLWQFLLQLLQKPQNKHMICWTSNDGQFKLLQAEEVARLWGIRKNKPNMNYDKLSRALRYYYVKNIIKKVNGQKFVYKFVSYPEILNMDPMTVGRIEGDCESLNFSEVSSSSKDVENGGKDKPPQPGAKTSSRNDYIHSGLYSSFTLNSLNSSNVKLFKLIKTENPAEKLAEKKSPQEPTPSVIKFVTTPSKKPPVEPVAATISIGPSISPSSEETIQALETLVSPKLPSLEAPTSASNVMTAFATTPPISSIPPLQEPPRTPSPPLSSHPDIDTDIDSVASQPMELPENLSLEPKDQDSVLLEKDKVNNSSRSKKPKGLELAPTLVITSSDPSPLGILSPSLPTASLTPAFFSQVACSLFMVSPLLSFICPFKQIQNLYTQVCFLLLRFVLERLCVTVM
The note with it: protein: recombinant; tags: N-terminal GST; dsDNA, one strand shown. The procedure, abridged: as §1

A further assay addresses T4, ETV2 (Homo sapiens, UniProt O00321 1-342).
T4 sequence: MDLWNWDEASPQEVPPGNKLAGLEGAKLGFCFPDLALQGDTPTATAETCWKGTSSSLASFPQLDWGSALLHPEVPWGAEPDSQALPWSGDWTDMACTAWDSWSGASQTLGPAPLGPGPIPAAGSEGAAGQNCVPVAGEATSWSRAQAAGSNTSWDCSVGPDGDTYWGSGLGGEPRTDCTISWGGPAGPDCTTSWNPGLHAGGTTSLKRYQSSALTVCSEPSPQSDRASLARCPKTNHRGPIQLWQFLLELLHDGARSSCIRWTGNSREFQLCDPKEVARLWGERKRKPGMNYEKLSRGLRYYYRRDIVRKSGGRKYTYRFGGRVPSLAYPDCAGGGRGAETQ
The note with it: protein: recombinant; tags: N-terminal GST; dsDNA, one strand shown. The method in brief:
as §1

For a further assay, the target named is T5, ELF3 (Homo sapiens, UniProt P78545 1-371).
T5 sequence: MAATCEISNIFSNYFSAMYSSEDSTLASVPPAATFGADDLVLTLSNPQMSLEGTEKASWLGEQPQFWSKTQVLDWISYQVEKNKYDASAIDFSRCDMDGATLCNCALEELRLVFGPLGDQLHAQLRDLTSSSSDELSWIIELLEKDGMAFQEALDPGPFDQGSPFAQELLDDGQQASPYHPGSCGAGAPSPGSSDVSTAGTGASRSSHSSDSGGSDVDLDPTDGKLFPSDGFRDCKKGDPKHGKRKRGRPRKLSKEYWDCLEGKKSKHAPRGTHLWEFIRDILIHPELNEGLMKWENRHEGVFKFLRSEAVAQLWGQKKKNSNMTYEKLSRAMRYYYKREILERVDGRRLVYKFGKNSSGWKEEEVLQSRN
The note with it: protein: recombinant; tags: N-terminal GST; dsDNA, one strand shown. The procedure, abridged: as §1

For the next assay, the target named is CRX (Homo sapiens, UniProt O43186 1-299). Particulars: protein: recombinant; tags: N-terminal GST; dsDNA, one strand shown. The method in brief: as §1
CRX, sequence (O43186 whole entry): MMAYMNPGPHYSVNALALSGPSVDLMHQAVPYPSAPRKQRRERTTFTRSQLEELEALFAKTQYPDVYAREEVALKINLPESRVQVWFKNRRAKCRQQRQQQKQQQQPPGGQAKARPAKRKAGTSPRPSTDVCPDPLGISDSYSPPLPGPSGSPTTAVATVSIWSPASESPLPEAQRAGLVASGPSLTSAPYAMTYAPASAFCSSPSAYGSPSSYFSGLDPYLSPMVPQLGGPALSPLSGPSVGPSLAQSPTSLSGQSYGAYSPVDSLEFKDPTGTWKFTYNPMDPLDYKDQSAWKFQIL
For a further assay, the target named is ETV1 (Homo sapiens, UniProt P50549 1-477). The note with it: protein: recombinant; tags: N-terminal GST; dsDNA, one strand shown. The method in brief:
as §1

In a further assay the target is T6, ERF (Homo sapiens, UniProt P50548 1-548).
T6 sequence: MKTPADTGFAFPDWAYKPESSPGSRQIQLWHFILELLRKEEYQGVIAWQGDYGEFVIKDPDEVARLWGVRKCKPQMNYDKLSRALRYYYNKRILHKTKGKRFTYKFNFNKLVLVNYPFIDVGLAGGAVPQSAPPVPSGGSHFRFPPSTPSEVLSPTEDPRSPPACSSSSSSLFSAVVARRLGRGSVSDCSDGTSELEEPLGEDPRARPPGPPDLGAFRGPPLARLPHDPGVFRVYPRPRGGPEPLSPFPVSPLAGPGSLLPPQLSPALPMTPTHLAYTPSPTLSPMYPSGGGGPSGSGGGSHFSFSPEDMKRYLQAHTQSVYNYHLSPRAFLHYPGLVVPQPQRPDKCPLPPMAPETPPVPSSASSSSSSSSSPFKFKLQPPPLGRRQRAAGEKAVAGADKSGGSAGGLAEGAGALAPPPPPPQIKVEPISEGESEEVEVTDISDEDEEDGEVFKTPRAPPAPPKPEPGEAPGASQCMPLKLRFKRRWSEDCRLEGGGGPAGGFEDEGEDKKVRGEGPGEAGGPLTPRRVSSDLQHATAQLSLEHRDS
The note with it: protein: recombinant; tags: N-terminal GST; dsDNA, one strand shown. The method in brief: as §1

The next assay has as its target T7, ETV3L (Homo sapiens, UniProt Q6ZN32 1-361).
T7 sequence: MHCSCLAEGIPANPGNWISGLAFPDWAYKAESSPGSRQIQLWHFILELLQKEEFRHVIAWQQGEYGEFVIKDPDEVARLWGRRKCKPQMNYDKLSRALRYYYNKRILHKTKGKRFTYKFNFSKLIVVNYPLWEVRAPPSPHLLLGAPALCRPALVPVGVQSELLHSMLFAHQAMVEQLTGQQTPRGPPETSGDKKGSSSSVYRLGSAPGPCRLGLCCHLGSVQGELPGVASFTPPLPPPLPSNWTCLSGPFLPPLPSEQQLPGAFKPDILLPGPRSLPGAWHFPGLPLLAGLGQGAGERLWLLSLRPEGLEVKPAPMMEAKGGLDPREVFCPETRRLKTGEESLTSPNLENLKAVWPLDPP
The note with it: protein: recombinant; tags: N-terminal GST; dsDNA, one strand shown. The method in brief: as §1

A further assay deals with T8, ETS2 (Homo sapiens, UniProt P15036 1-469).
T8 sequence: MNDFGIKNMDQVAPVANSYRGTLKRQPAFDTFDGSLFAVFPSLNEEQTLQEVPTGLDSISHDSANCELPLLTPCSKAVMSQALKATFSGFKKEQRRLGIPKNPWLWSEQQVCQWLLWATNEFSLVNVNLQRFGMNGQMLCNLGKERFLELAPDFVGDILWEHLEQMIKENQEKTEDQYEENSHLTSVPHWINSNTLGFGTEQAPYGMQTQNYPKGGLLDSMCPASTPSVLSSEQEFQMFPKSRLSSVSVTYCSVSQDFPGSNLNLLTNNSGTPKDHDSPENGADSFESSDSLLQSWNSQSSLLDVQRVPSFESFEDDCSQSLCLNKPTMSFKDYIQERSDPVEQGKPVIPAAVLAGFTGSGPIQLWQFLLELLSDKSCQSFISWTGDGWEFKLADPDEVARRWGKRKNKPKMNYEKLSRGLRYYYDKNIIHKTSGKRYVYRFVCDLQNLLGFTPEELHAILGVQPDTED
Particulars: protein: recombinant; tags: N-terminal GST; dsDNA, one strand shown. The procedure, abridged:
as §1

The target of another assay is T9, SPDEF (Homo sapiens, UniProt O95238 1-335).
T9 sequence: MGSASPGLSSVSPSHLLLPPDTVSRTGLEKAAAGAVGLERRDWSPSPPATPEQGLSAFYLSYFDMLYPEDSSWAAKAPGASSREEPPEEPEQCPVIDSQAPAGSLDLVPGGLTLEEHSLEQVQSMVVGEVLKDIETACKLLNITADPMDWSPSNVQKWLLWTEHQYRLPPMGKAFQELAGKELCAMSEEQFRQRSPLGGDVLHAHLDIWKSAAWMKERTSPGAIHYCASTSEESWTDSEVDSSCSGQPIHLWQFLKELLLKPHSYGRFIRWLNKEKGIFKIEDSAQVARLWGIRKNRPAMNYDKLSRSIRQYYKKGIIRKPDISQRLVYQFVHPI
Particulars: protein: recombinant; tags: N-terminal GST; dsDNA, one strand shown. The method in brief:
as §1

A further assay deals with T10, ETV7 (Homo sapiens, UniProt Q9Y603 1-341).
T10 sequence: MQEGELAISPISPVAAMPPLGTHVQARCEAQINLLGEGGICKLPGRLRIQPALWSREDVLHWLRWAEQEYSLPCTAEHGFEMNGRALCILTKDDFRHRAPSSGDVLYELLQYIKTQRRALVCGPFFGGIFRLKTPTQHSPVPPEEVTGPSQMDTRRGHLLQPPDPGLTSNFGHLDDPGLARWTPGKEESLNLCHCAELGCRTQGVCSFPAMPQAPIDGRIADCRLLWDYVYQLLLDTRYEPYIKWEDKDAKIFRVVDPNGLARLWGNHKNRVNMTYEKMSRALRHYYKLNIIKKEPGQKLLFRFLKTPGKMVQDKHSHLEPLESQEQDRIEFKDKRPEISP
The note with it: protein: recombinant; tags: N-terminal GST; dsDNA, one strand shown. The method in brief:
as §1

A further assay addresses T11, ELF5 (Homo sapiens, UniProt Q9UKW6-2 1-255).
T11 sequence: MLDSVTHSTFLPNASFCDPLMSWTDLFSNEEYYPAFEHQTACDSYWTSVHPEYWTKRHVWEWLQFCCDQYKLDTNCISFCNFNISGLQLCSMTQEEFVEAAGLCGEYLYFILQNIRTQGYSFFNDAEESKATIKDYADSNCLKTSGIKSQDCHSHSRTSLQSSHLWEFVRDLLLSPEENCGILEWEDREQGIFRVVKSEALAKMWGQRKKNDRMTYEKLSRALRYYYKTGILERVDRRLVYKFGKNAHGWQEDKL
The note with it: protein: recombinant; tags: N-terminal GST; dsDNA, one strand shown. The procedure, abridged:
as §1

In another assay the target is T12, ETV3 (Homo sapiens, UniProt P41162-2 1-143).
T12 sequence: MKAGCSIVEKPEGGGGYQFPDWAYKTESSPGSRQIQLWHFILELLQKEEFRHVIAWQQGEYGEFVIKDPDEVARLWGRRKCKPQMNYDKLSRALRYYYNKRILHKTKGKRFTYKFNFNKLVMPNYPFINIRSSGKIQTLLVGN
Particulars: protein: recombinant; tags: N-terminal GST; dsDNA, one strand shown. The procedure, abridged: as §1

In a further assay the target is ETV6 (Homo sapiens, UniProt P41212 1-452). Particulars: protein: recombinant; tags: N-terminal GST; dsDNA, one strand shown. The procedure, abridged:
as §1

HSF1, sequence (Q00613 whole entry): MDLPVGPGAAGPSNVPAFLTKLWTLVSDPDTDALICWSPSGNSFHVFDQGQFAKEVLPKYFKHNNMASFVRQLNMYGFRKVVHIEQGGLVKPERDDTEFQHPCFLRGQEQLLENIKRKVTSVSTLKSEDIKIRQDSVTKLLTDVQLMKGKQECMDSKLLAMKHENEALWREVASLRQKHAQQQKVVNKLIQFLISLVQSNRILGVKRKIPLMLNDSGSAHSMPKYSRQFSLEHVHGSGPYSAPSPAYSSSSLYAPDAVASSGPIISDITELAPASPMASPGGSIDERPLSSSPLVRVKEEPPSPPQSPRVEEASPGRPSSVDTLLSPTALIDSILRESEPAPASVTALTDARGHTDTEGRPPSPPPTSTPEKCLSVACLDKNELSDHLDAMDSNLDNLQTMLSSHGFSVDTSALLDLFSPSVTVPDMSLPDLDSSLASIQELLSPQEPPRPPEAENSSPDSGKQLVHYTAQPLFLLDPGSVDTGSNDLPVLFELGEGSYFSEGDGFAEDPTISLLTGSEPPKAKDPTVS
ELF4, sequence (Q99607 whole entry): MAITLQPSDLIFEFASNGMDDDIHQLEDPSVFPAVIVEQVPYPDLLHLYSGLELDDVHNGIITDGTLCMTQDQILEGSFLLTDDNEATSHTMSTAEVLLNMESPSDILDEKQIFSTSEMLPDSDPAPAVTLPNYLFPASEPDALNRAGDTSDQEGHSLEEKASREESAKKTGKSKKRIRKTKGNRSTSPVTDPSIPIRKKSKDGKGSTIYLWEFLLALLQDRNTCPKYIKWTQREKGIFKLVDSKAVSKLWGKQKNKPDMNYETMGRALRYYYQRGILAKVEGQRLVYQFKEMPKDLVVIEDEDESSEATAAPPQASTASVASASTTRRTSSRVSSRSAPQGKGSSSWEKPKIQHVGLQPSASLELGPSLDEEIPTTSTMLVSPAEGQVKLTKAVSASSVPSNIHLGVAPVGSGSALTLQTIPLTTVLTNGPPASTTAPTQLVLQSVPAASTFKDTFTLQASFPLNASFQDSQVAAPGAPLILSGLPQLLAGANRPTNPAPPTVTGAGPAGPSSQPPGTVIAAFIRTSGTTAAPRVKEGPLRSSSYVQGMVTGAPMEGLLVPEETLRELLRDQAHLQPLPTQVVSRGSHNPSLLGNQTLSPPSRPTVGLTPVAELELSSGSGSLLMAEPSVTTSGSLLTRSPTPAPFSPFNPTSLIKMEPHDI
ETV1, sequence (P50549 whole entry): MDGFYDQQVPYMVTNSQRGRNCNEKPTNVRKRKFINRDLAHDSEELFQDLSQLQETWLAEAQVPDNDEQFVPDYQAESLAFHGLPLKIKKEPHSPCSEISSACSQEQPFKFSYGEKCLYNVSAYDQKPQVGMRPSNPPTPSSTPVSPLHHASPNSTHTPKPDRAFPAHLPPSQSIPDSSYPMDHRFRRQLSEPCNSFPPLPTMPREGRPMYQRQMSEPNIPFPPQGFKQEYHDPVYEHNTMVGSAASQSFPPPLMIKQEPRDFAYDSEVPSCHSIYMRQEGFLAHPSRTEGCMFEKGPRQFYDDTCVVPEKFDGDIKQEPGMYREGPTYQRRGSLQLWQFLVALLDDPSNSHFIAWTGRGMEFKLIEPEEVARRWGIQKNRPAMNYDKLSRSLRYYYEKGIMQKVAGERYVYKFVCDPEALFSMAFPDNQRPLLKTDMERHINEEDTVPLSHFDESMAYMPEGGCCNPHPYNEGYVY
ETV6, sequence (P41212 whole entry): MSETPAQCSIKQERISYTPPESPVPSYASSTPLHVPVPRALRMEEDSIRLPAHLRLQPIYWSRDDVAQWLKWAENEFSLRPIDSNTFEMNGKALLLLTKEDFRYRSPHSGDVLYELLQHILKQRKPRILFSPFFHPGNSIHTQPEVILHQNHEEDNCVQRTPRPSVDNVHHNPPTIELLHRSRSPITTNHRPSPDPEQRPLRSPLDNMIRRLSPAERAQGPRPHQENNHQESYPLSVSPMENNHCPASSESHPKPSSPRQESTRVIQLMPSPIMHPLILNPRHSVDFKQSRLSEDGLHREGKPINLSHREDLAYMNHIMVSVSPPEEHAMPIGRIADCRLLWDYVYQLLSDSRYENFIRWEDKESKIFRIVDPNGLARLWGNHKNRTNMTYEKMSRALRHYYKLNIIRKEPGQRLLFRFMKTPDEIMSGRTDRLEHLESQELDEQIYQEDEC
ETV5, sequence (P41161 whole entry): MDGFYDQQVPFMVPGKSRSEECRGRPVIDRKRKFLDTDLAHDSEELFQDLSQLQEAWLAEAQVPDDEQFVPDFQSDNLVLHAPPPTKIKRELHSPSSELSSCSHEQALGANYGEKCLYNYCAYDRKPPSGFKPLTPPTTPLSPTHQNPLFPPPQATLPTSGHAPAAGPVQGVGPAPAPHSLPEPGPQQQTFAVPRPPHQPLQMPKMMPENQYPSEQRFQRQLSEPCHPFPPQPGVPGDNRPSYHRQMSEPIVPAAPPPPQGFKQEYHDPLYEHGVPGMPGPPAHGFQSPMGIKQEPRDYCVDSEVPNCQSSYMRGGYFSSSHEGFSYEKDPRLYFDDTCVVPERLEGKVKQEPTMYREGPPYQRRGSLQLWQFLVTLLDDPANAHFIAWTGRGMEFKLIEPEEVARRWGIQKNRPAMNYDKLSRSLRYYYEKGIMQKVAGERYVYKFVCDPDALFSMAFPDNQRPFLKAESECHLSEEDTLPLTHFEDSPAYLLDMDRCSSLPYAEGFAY

As for TTATCT, the binding signal in the assay with FEV is 1.24 fold enrichment (6-mer frequency, TF over GST control); with ETV5, 1.27 fold enrichment (6-mer frequency, TF over GST control); in the assay with HSF1, 2.24 fold enrichment (6-mer frequency, TF over GST control); in the assay with SPIC it was 1.25 fold enrichment (6-mer frequency, TF over GST control); in the assay with ELF4 it was 1.25 fold enrichment (6-mer frequency, TF over GST control); with ELK4 it was 1.45 fold enrichment (6-mer frequency, TF over GST control). Also, the binding signal was 1.2 fold enrichment (6-mer frequency, TF over GST control) in the assay with ETV2; 1.13 fold enrichment (6-mer frequency, TF over GST control) with ELF3; 3.25 fold enrichment (6-mer frequency, TF over GST control) in the assay with CRX; 1.29 fold enrichment (6-mer frequency, TF over GST control) with ETV1; 1.23 fold enrichment (6-mer frequency, TF over GST control) in the assay with ERF; 1.44 fold enrichment (6-mer frequency, TF over GST control) with ETV3L. Besides, the binding signal in the assay with ETS2 was 1.35 fold enrichment (6-mer frequency, TF over GST control); with SPDEF it was 1.24 fold enrichment (6-mer frequency, TF over GST control); with ETV7, 1.15 fold enrichment (6-mer frequency, TF over GST control); with ELF5 it was 1.22 fold enrichment (6-mer frequency, TF over GST control); with ETV3, 1.28 fold enrichment (6-mer frequency, TF over GST control); with ETV6, 1.25 fold enrichment (6-mer frequency, TF over GST control).
